From PubChem BioAssay
This is a sample that favours compounds with a hit; in the whole collection about 3.5% have one here.
TEAD-YAP block: TEAD-YAP interaction inhibition, primary screen, TEAD-YAP interaction inhibitor project, luminescence, HEK-TIYL cells. TEAD-Gal4/YAP UAS-luciferase luminescence. inhibition, % at 9.12 µM. 1.4% of 640,000 active. AID 1259422, 2018; in the data active = inhibition above about 32%;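 note: 0% = median of test compound wells and 100% = reference inhibitor wells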
FBW7 activator: FBW7 E3 ligase activators, primary screen, biochemical, AlphaScreen, human; 0.13% of 650,000 active; AlphaScreen FBW7–phospho-cyclin E peptide binding, activator screen; normalized activity (activation), % at 26.1 µM; F-box/WD repeat-containing protein 7 (Homo sapiens), Q969H0; in the data active = normalized activity above about 1.9%;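 note: purified mutant Fbw7 with reduced substrate affinity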
MITF primary: MITF inhibitors, primary screen, biochemical, AlphaScreen, human; AlphaScreen MITF homodimerization, bead proximity signal; 0.91% of 650,000 active; inhibition, % at 2.6 µM; AID 1259374, 2018; in the data active = inhibition above about 50%;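 note: 0% = vehicle wells with protein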
Target sequence (O75030 whole entry, looked up): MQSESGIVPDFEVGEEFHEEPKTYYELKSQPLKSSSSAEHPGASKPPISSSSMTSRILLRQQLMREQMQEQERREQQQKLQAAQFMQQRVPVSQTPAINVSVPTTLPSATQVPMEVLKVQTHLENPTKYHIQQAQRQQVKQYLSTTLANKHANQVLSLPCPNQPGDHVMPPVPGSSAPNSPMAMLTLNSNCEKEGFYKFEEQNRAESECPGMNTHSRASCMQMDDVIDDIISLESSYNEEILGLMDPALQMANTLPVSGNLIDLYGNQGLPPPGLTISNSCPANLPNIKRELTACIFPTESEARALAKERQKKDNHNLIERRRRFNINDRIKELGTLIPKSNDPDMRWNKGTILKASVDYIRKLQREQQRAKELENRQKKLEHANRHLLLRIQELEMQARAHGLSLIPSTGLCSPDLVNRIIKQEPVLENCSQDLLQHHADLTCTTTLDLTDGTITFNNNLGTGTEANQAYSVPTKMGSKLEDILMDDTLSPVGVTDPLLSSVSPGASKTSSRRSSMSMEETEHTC
GPR151 activ: activators of human GPR151, primary screen, cell-based, PathHunter beta-arrestin, luminescence; G-protein coupled receptor 151 (Homo sapiens), Q8TDV0; PathHunter beta-arrestin GPR151 cells; activation, % at 11.2 µM; 1% of 650,000 active; AID 1508602, 2020; in the data active = activation above about 4.9%;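 note: 0% = median of compound wells and 100% = cells with positive control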
GPR151 confirm: GPR151 activators, triplicate retest, confirmation, cell-based, PathHunter beta-arrestin, luminescence. GPR151 PathHunter beta-arrestin cells, 90 min; % of EA-reagent control over plate median. 6,700 tested, under 10 active. shares compounds with GPR151 activ. activation, % at 11.2 µM;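 active = mean percent activation across replicates above the confirmation screen cutoff of 4.91%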
GPR119 ag: GPR119 activators in beta-arrestin cells, counter-screen for GPR151 activator project, cell-based, PathHunter beta-arrestin, luminescence, triplicate. shares compounds with GPR151 activ. 90 min; 0 = compound-well median, 100 = enzyme-acceptor control. activation, % at 11.2 µM. 0.3% of 6,700 active. AID 1508611, 2020;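 active = mean percent activation in the counterscreen above 29.09%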;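 note: counterscreen on off-target GPR119 to flag nonselective hits from the GPR151 activator screen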
Active calls of the source: *; ! = a repeat was not active.

For C/C(CC(=O)NC12CC3CC(CC(C3)C1)C2)=N\NC(=O)C(=O)Nc1cccc(C)c1 the results were TEAD-YAP block -31, FBW7 activator 0, MITF primary 8 and GPR151 activ 2.
NC(=O)C1(N2CCCCC2)CCN(C(=S)Nc2ccc(F)cc2)CC1 was read as TEAD-YAP block 13, FBW7 activator 0, MITF primary 2 and GPR151 activ -1.
CC(=O)N(C)c1nc(-c2ccccc2)ccc1C(=O)NCC1COc2ccccc2O1 (centres undefined) was read as TEAD-YAP block -1, FBW7 activator 0, MITF primary 20, GPR151 activ 11*, GPR151 confirm 0 and GPR119 ag -2.
Screening Cc1ccc(-c2cnn3c(N4CCN(C)CC4)ccnc23)cc1 returned TEAD-YAP block -52, FBW7 activator 0, MITF primary -12 and GPR151 activ 0.
COc1ccc(C2NC(C(=O)O)CS2)cc1C (centres undefined) was read as TEAD-YAP block -5, FBW7 activator 0, MITF primary -9 and GPR151 activ 0.
CCC(C)CC(=O)N1CCC(C2(CCC(C)C)NC(=O)N(CCN(C)C)C2=O)CC1 (centres undefined) was read as TEAD-YAP block 8, FBW7 activator 0, MITF primary 7, GPR151 activ 7.5*, GPR151 confirm 0 and GPR119 ag -4.
COc1ccc(C(=O)N(CCCO)C(C)C(=O)NC2CCCCC2)cc1OC (centres undefined) was read as TEAD-YAP block 4, FBW7 activator 1, MITF primary 15, GPR151 activ 5.1*, GPR151 confirm 1 and GPR119 ag 4.
For O=C(Nc1ccc(S(=O)(=O)NC2CCCCC2)cc1)Nc1cccc(Cl)c1 the results were TEAD-YAP block 8, FBW7 activator 0, MITF primary 13, GPR151 activ 5.1*, GPR151 confirm 0 and GPR119 ag 11.
CSc1ncccc1C(=O)NCC1Cc2cccc(-c3cnccn3)c2O1 (centres undefined) was read as TEAD-YAP block 3, FBW7 activator 0, MITF primary 7 and GPR151 activ 0.
For Cc1[nH]c2ccccc2c1CCNC(=O)/C(=C/c1ccccc1)NC(=O)c1ccco1 the results were TEAD-YAP block 0, FBW7 activator 0, MITF primary 0, GPR151 activ 6.0*, GPR151 confirm 0 and GPR119 ag 10.
Screening C/C(=N\Nc1cc(N2CCOCC2)nc(C)n1)c1cccc([N+](=O)[O-])c1 returned TEAD-YAP block -9, FBW7 activator 0, MITF primary 9, GPR151 activ 5.2*, GPR151 confirm 1 and GPR119 ag 4.
Screening CCC(=O)Nc1ccc(NC(=O)/C=C/c2cc(Br)ccc2OC)cc1 returned TEAD-YAP block 7, FBW7 activator 0, MITF primary -5, GPR151 activ 9.6*, GPR151 confirm 0 and GPR119 ag 1.
`O=C(Nc1ccc2c(c1)OCO2)Nc1ccc(Br)cn1` gave TEAD-YAP block -81, FBW7 activator 0, MITF primary 10, GPR151 activ 6.5*, GPR151 confirm 0 and GPR119 ag -5.
Screening Cc1cc(/C=c2/sc3nc4ccccc4n3c2=O)c(C)n1-c1ccc(Cl)c(Cl)c1 returned TEAD-YAP block 7, FBW7 activator 0, MITF primary 5 and GPR151 activ 1.
`CC1(C)CC(=O)C2=C(C1)OC1=C(C(=O)CC(C)(C)C1)C2c1cc(Cl)cc(Cl)c1OCc1ccc(Cl)cc1Cl` gave TEAD-YAP block 8, FBW7 activator 0, MITF primary -9, GPR151 activ 5.5*, GPR151 confirm 0 and GPR119 ag 11.
`CCCc1cc(C(=O)Nc2ccc(OC)cc2OC)no1` gave TEAD-YAP block -18, FBW7 activator 0, MITF primary -1, GPR151 activ 17*, GPR151 confirm 0 and GPR119 ag -4.
O=C(Cc1ccc(F)cc1)Nc1c2c(nn1-c1ccc(F)cc1)CS(=O)(=O)C2 was read as TEAD-YAP block 5, FBW7 activator 0, MITF primary 3, GPR151 activ 5.3*, GPR151 confirm 0 and GPR119 ag 8.
`S=C(NCc1ccco1)N1CCN(C2CCCCC2)CC1` gave TEAD-YAP block -4, FBW7 activator 0, MITF primary 0, GPR151 activ 6.1*, GPR151 confirm -1 and GPR119 ag -4.
`CC(C)Oc1ccc(/C=C2/SC(N3CCOCC3)=NC2=O)cc1` gave TEAD-YAP block -17, FBW7 activator 0, MITF primary 17, GPR151 activ 7.0*, GPR151 confirm 1 and GPR119 ag 11.
Screening Nc1c(C(=O)Nc2cccc(F)c2)nnn1Cc1ccccc1Cl returned TEAD-YAP block -56, FBW7 activator 0, MITF primary 1 and GPR151 activ 1.
O=C(Nc1nc2c(s1)-c1cccc3cccc-2c13)C1CC1 was read as TEAD-YAP block -27, FBW7 activator 0, MITF primary -1, GPR151 activ 5.0*, GPR151 confirm 2 and GPR119 ag 13.
For CCN(CC)C(=O)c1sc(NC(=O)c2cccnc2)c(C(=O)OC)c1C the results were TEAD-YAP block -3, FBW7 activator 0, MITF primary 14 and GPR151 activ 0.
O=C1N=C(N2CCOCC2)S/C1=C\c1c2ccccc2cc2ccccc12 was read as TEAD-YAP block 5, FBW7 activator 0, MITF primary 15 and GPR151 activ 1.
Screening Cc1nc2c(C(=O)NC3CCCCC3)cnn2c(C)c1Cc1ccc(F)cc1 returned TEAD-YAP block -10, FBW7 activator 0, MITF primary -2, GPR151 activ 5.0*, GPR151 confirm 0 and GPR119 ag -9.
For COc1ccc(-c2noc(N3CCC(C(=O)O)CC3)n2)cc1 the results were TEAD-YAP block -2, FBW7 activator 0, MITF primary -2 and GPR151 activ 1.
COc1cc(/C=C2/SC(=O)N(c3ccccc3)C2=O)ccc1OCC(=O)O was read as TEAD-YAP block 6, FBW7 activator 0, MITF primary 13 and GPR151 activ -1.
COC(=O)CN1C(=O)COc2cc(S(=O)(=O)N3CCCCCC3)ccc21 was read as TEAD-YAP block 2, FBW7 activator 0, MITF primary 7, GPR151 activ 5.8*, GPR151 confirm -1 and GPR119 ag -15.
NC(=O)c1ccccc1NC(=O)CSc1nc2ccccc2c(=O)[nH]1 was read as TEAD-YAP block 0, FBW7 activator 0, MITF primary -14, GPR151 activ 5.3*, GPR151 confirm 0 and GPR119 ag 0.
`Cc1c(C(=O)c2ccc(Br)cc2)c(=O)n(C)c(=O)n1C` gave TEAD-YAP block -2, FBW7 activator 0, MITF primary 22, GPR151 activ 5.8*, GPR151 confirm 0 and GPR119 ag -2.
